# Measured values from ChEMBL document CHEMBL3988442, “University of Dundee, Small-Polar-MMV Screening Library” (2021).
# Experiments:
# [1] = biological target: T1, Aspartate--tRNA(Asp/Asn) ligase (Mycobacterium tuberculosis (strain ATCC 25618 / H37Rv)) (UniProt P9WFW3); assay: Assay for Asp RNA synthetase-1 from Mycobacterium tuberculosis; assay type: functional; set-up: scale not given: direction of the effect not stated beside the values; conditions: 30 µM; further: in the data most compounds retested in dose-response had high values
# T1 sequence (whole entry): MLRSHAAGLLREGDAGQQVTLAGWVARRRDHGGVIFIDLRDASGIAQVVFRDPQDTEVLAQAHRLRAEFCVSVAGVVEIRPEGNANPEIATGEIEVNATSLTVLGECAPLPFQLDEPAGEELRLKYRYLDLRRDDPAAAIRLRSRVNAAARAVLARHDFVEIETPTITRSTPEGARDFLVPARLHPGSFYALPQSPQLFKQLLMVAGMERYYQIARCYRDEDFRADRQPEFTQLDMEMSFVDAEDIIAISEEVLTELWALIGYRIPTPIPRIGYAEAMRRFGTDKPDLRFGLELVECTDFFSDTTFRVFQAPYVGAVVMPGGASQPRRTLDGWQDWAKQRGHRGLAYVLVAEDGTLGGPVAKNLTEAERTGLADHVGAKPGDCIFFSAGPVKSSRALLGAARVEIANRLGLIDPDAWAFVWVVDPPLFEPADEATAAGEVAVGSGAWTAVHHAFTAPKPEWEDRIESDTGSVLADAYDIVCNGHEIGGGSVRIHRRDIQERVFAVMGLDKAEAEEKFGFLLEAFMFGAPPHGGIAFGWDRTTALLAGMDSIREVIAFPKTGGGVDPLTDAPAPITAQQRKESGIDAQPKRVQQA
# [2] = biological target: Shiga toxin 2 (Escherichia coli O157:H7) (UniProt P09385+P09386); assay: E. coli 0.157:H7 Shiga Toxin SOP - stx2 screening assay; assay type: functional; set-up: scale not given: direction of the effect not stated beside the values; conditions: 30 µM
Compound,Percent Effect [1] [%],Percent Effect [2] [%]
CCC(O)CN1CCN(C(=O)c2cccn2Cc2cccs2)CC1 (configuration not stated),0.685,9.26
Cc1nc(C)n(CC2CN(Cc3cccc(C#N)c3)CCO2)n1 (configuration not stated),3.11,20.9
COc1ccc(C2=C(C)C(N3CCc4ccccc4C3)=NS2(=O)=O)cc1,2.67,-90
O=C(c1cnccn1)N1CCCC2(COCCN(CC3CC3)C2)C1 (configuration not stated),3.16,9.41
COCCCN1CCCN(C(C)C(=O)Nc2ccnn2C(C)C)CC1 (configuration not stated),-3.7,11.2
Cc1cnn(CC2CCCCN2Cc2nnc(-c3ccco3)o2)c1 (configuration not stated),11.6,2.18
COc1ccccc1OCC(=O)NCC(O)(c1ccccc1)C1CC1 (configuration not stated),-1.26,6.19
CCc1c(C)nc2n(c1=O)CC(C(=O)Nc1nc3c(s1)CCCC3)CS2 (configuration not stated),2.32,-5.2
CCC1=N[C@@]2(CC[C@@H]3CN(S(=O)(=O)CC)C[C@@H]32)C(=O)N1CC(C)C,2.06,-9.69
Cc1ccc(CNC(=O)NCc2cccnc2N(C)C)s1,-3.67,1.79
CC(C)CNC(=O)c1ccc2nnc(C3CCN(S(C)(=O)=O)C3)n2c1 (configuration not stated),3.22,3.22
Cn1cnc2c1C(COCC1CC1)CN(C(=O)Cc1ccsc1)C2 (configuration not stated),0.364,-17.9
Cc1nc(-c2ccc(C(=O)O)cc2)cc(C2CCN(C(C)C)C2)n1 (configuration not stated),2.34,-5.82
CN1[C@H](Cn2cccn2)C[C@@H]2CN(C(=O)Cc3cccs3)CC[C@@H]21,3.12,-12.8
COCC1Cn2nnc(-c3cnn(C)c3)c2CN1Cc1ccco1 (configuration not stated),0.436,-1.07
O=C(c1ccc(-n2cccn2)nc1)N1CCC(Nc2cccnn2)CC1,-2.94,26.9
Cc1ccc(CC(=O)N2CCc3nnc(N(C)C)cc3C2)cn1,0.322,-40.7
CCc1n[nH]c(C2CN(CCc3cccs3)CCO2)n1 (configuration not stated),-6.83,-38.7
COCCN1C(=O)[C@]2(CC[C@@H]3CN(C(=O)NC4CCCC4)C[C@@H]32)N=C1C,0.379,-4.86
Cc1cccc(CN2C(=O)CCC23CCN(c2ncc(F)cn2)CC3)n1,-0.66,-5.21
CN(C)c1cncc(C2CCN(CCO)CC2)n1,-2.69,-4.99
Cc1ccc(CCC(=O)N(C)CCN2CCOCC2)c(C)c1,-4.01,-8.65
Cc1ccccc1CSc1nc(N)cc(N2C[C@H](O)[C@@H](N(C)C)C2)n1,3.57,14.8

Compound,Percent Effect [1] [%],Percent Effect [2] [%]
COCCn1cc(C(=O)N2CCCC2c2cc(C)no2)ccc1=O (configuration not stated),-2.11,3.38
Cc1nc(C)n(CC2CCCN2CC(=O)Nc2ccnn2C(C)C)n1 (configuration not stated),-1.15,23.4
CSC(C)C(=O)N1CCCN(Cc2cscn2)CC1 (configuration not stated),-6.57,25.4
Cc1cc(CN(C)C(=O)C2CCCN(C(=O)c3cccs3)C2)no1 (configuration not stated),5.71,-56.4
Cc1ccc(=O)n(CC2(O)CCN(Cc3ccsc3)CC2)n1,-3.38,12.7
N#Cc1ccccc1OCCN1CCCCC1Cn1cncn1 (configuration not stated),3.26,5.17
CN1[C@H](CN2CCCC2)C[C@@H]2CN(C(=O)Cc3cccs3)CC[C@@H]21,3.89,-16
c1nc2c(c(C3CC3)n1)CCN(Cc1ccc3c(c1)OCO3)CC2,-2.19,-20.6
Cc1ccoc1-c1nnc(CNCCn2cccn2)o1,0.914,-39.9
CC(C(=O)NCc1ccnc(N(C)C)c1)n1cncn1 (configuration not stated),0.0335,-9.74
c1cnc(N2CCOCC3(CCCN(CC4CC4)C3)C2)cn1 (configuration not stated),0.0873,-8.06
COc1ccc(-n2nnc(C(=O)NC(C)C)c2C2CC2)cc1,-4.62,10.4
Cn1nccc1-c1ccc2nc(C3CCN(CCO)CC3)nn2c1,-1.83,-15.6
CC(C)c1ccc(CN2CCC3(CCCN(c4nncs4)C3)C2)cc1 (configuration not stated),1,5.96
Cc1nnc2n1CCN(Cc1csc(-c3ccc(F)cc3)n1)C2,2.74,3.01
CC(CCN1CCn2nc(CNC(=O)N(C)C)cc2C1)c1ccccc1 (configuration not stated),-3.2,-1.92
CCc1ncc(C(=O)N2CCOCC2c2c(C)n[nH]c2C)s1 (configuration not stated),2.97,7.37
CCn1cc(C(=O)NCc2csc(Br)c2)cn1,-3.16,6.72
Cc1cnc2n(c1=O)CC(C(=O)Nc1ccccc1Cl)CS2 (configuration not stated),-5.41,-4.63
Cc1noc2ncc(C(=O)NCC3CCOC3)cc12 (configuration not stated),-2.88,16.2
Cn1cc(CN2CCCN(C(=O)c3cc[nH]n3)CC2)cn1,-4.23,-19.9
CN1CCN(CCO)C(=O)C12CCN(Cc1ccsc1)CC2,-3.89,-1.74
CC(C)c1nn(C)c(N2CCOCC2)c1CNCCS(C)(=O)=O,-2.08,-5.89
